These results are taken from PubChem BioAssay (EPA / NIEHS).

Read-out in test [1]: Cyclin D2 (CCND2), CCND2 (gene 894)
Put plainly: LTEA_HepaRG_CCND2: Life Technologies and Expression Analysis (LTEA) Assay for Cyclin D2 (CCND2) using HepaRG (AID 2283449).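 Also: CCND2 transcript measured by TaqMan qRT-PCR and normalised to three housekeeping genes.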 The following applies: mRNA level, 48 h; actives raise or lower the signal. Put shortly: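 HepaRG, 48 h dosing, 8-pt half-log curve from 100 uM, 0.5% DMSO; duplicate wells. Readout: CCND2 transcript by microfluidic qRT-PCR, housekeeping-normalised; bidirectional fit vs DMSO baseline.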

Read-out in test [2]: Cyclin Dependent Kinase Inhibitor 1A (CDKN1A), CDKN1A (gene 1026)
Put plainly: LTEA_HepaRG_CDKN1A: Life Technologies and Expression Analysis (LTEA) Assay for Cyclin Dependent Kinase Inhibitor 1A (CDKN1A) using HepaRG (AID 2283450). The following applies: mRNA level, 48 h; actives raise or lower the signal. The gist of the method: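 Read-out is CDKN1A mRNA by TaqMan qRT-PCR, normalized to three housekeeping genes and fitted in both directions against the DMSO baseline. Human HepaRG cells were treated 48 h with test chemicals up to 100 uM in half-log steps, 0.5% DMSO.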

Read-out in test [3]: Cyclin D1 (CCND1), CCND1 (gene 595)
Put plainly: LTEA_HepaRG_CCND1: Life Technologies and Expression Analysis (LTEA) Assay for Cyclin D1 (CCND1) using HepaRG (AID 2283451). The conditions noted are these: mRNA level, 48 h; actives raise or lower the signal. Put shortly:
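HepaRG plated 48 h, medium switched to serum-free induction medium, chemicals added in duplicate (top 100 uM, half-log steps, 0.5% DMSO) for 48 h, cells lysed, RNA measured by TaqMan qRT-PCR.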

Read-out in test [4]: catalase (CAT), CAT (gene 847)
Put plainly: LTEA_HepaRG_CAT: Life Technologies and Expression Analysis (LTEA) Assay for catalase (CAT) using HepaRG (AID 2283452). The following applies: mRNA level, 48 h; actives raise or lower the signal. The gist of the method: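 HepaRG cells in serum-free induction medium, 0.5% DMSO vehicle, exposed 48 h in duplicate over 8 half-log concentrations from 100 uM. CAT mRNA measured by qRT-PCR, normalized to ACTB, GAPDH, POLR2A; bidirectional fit versus DMSO.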

Read-out in test [5]: flavin-containing dimethylaniline monooxygenases 3 (FMO3), FMO3 (gene 2328)
Put plainly: LTEA_HepaRG_FMO3: Life Technologies and Expression Analysis (LTEA) Assay for flavin-containing dimethylaniline monooxygenases 3 (FMO3) using HepaRG (AID 2283453).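 As to AC50: differentiated human HepaRG liver cells in serum-free induction medium.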 The conditions noted are these: mRNA level, 48 h; actives raise or lower the signal. The gist of the method:
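Eight-point concentration-response in serum-free HepaRG cultures (top 100 uM, 0.5% DMSO, 48 h). Read-out: FMO3 mRNA level normalized to three endogenous control genes, fitted bidirectionally versus vehicle.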

Read-out in test [6]: Cytochrome P450 (CYP1A1), CYP1A1 (gene 1543)
Put plainly: LTEA_HepaRG_CYP1A1: Life Technologies and Expression Analysis (LTEA) Assay for Cytochrome P450 (CYP1A1) using HepaRG (AID 2283454). The conditions noted are these: mRNA level, 48 h; actives raise or lower the signal. Put shortly: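 HepaRG, 48 h post-plating switched to serum-free induction medium; 8-pt conc-response (top 100 uM, half-log, 0.5% DMSO), duplicates, 48 h. Lysis in RLT, TaqMan qRT-PCR for CYP1A1; gain or loss vs DMSO.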

Read-out in test [7]: CFLAR gene, CFLAR (gene 8837)
Put plainly: LTEA_HepaRG_CFLAR: Life Technologies and Expression Analysis (LTEA) Assay for CFLAR gene using HepaRG (AID 2283455). The conditions noted are these: mRNA level, 48 h; actives raise or lower the signal. The gist of the method: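 qRT-PCR read-out (Fluidigm/TaqMan) of CFLAR mRNA, normalized to three housekeeping genes, in differentiated human HepaRG cells after 48 h chemical exposure; 8-point half-log series from 100 uM in 0.5% DMSO; bidirectional curve fitting versus DMSO.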

Read-out in test [8]: Forkhead box O1 (FOXO1), FOXO1 (gene 2308)
Put plainly: LTEA_HepaRG_FOXO1: Life Technologies and Expression Analysis (LTEA) Assay for Forkhead box O1 (FOXO1) using HepaRG (AID 2283456). The conditions noted are these: mRNA level, 48 h; actives raise or lower the signal. Put shortly:
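HepaRG, 48 h exposure, 8-pt half-log series from 100 uM in 0.5% DMSO, duplicates; Fluidigm qRT-PCR mRNA, housekeeping-normalised; bidirectional fit vs DMSO baseline.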

Read-out in test [9]: growth arrest and DNA damage 45 (GADD45A), GADD45A (gene 1647)
Put plainly: LTEA_HepaRG_GADD45A: Life Technologies and Expression Analysis (LTEA) Assay for growth arrest and DNA damage 45 (GADD45A) using HepaRG (AID 2283458). The conditions noted are these: mRNA level, 48 h; actives raise or lower the signal. Put shortly: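 HepaRG, 48 h exposure, 8 conc. (top 100 uM, half-log steps), 0.5% DMSO vehicle, duplicates. Read-out: qRT-PCR mRNA level, housekeeping-normalized (ACTB/GAPDH/POLR2A). Curves fit bidirectionally vs DMSO baseline.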

Read-out in test [10]: Forkhead box O3 (FOXO3), FOXO3 (gene 2309)
Put plainly: LTEA_HepaRG_FOXO3: Life Technologies and Expression Analysis (LTEA) Assay for Forkhead box O3 (FOXO3) using HepaRG (AID 2283459). The following applies: mRNA level, 48 h; actives raise or lower the signal. Put shortly: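 qRT-PCR readout of FOXO3 transcript, normalized to three housekeeping genes (ACTB, GAPDH, POLR2A); gain or loss fitted against 0.5% DMSO vehicle. HepaRG cells, 48 h chemical exposure, 8-point half-log series, top 100 uM.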

Read-out in test [11]: ABC Transporter (ABCB1), ABCB1 (gene 5243)
Put plainly: LTEA_HepaRG_ABCB1: Life Technologies and Expression Analysis (LTEA) Assay for ABC Transporter (ABCB1) using HepaRG (AID 2283460). The conditions noted are these: mRNA level, 48 h; actives raise or lower the signal. The gist of the method: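 HepaRG, 48 h exposure, 8-pt half-log series from 100 uM, 0.5% DMSO vehicle, duplicates. Readout: ABCB1 transcript by Fluidigm TaqMan qRT-PCR, housekeeping-normalized; bidirectional curve fit vs DMSO baseline.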

Read-out in test [12]: growth arrest and DNA damage 45 (GADD45B), GADD45B (gene 4616)
Put plainly: LTEA_HepaRG_GADD45B: Life Technologies and Expression Analysis (LTEA) Assay for growth arrest and DNA damage 45 (GADD45B) using HepaRG (AID 2283461). The following applies: mRNA level, 48 h; actives raise or lower the signal. Put shortly: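 HepaRG, ~100,000 cells/well, 48 h plating; serum-free induction medium; cpd 100 uM top, half-log x8, 0.5% DMSO, duplicate, 48 h; lysis in RLT, RNA isolation, qRT-PCR; norm ACTB/GAPDH/POLR2A; bidirectional fit vs DMSO.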

Read-out in test [13]: ABC Transporter (ABCC3), ABCC3 (gene 8714)
Put plainly: LTEA_HepaRG_ABCC3: Life Technologies and Expression Analysis (LTEA) Assay for ABC Transporter (ABCC3) using HepaRG (AID 2283462). The following applies: mRNA level, 48 h; actives raise or lower the signal. The gist of the method:
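Human HepaRG, 48 h dosing, 8-pt half-log series from 100 uM, 0.5% DMSO vehicle, duplicates. ABCC3 mRNA by TaqMan qRT-PCR, housekeeping-normalized; bidirectional curve fit vs DMSO.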

Read-out in test [14]: ABC Transporter (ABCB11), ABCB11 (gene 8647)
Put plainly: LTEA_HepaRG_ABCB11: Life Technologies and Expression Analysis (LTEA) Assay for ABC Transporter (ABCB11) using HepaRG (AID 2283463). The following applies: mRNA level, 48 h; actives raise or lower the signal. Put shortly:
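HepaRG, 48 h exposure, 8-pt half-log CRC top 100 uM, 0.5% DMSO vehicle, duplicates. Readout: TaqMan qRT-PCR of ABCB11 mRNA, housekeeping-normalized (ACTB/GAPDH/POLR2A). Bidirectional fit vs DMSO baseline.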

Read-out in test [15]: ABC Transporter (ABCC2), ABCC2 (gene 1244)
Put plainly: LTEA_HepaRG_ABCC2: Life Technologies and Expression Analysis (LTEA) Assay for ABC Transporter (ABCC2) using HepaRG (AID 2283464). The conditions noted are these: mRNA level, 48 h; actives raise or lower the signal. Put shortly:
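HepaRG, 48 h post-plating; serum-free induction medium; cpd 8-pt, 100 uM top, half-log, 0.5% DMSO, duplicate, 48 h. Readout: ABCC2 mRNA by qRT-PCR, norm. ACTB/GAPDH/POLR2A. Bidirectional fit vs DMSO baseline.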

Read-out in test [16]: Broad substrate specificity ATP-binding cassette transporter ABCG2 (Homo sapiens) (UniProt Q9UNQ0)
Put plainly: LTEA_HepaRG_ABCG2: Life Technologies and Expression Analysis (LTEA) Assay for ABC Transporter (ABCG2) using HepaRG (AID 2283465). The following applies: mRNA level, 48 h; actives raise or lower the signal. Put shortly:
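HepaRG, 48 h exposure, 8-pt half-log series from 100 uM, 0.5% DMSO vehicle, duplicates. Readout: ABCG2 transcript by qRT-PCR (Fluidigm array), housekeeping-normalized; bidirectional curve fit relative to DMSO baseline.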

Read-out in test [17]: ATP-citrate lyase (ACLY), ACLY (gene 47)
Put plainly: LTEA_HepaRG_ACLY: Life Technologies and Expression Analysis (LTEA) Assay for ATP-citrate lyase (ACLY) using HepaRG (AID 2283466). The conditions noted are these: mRNA level, 48 h; actives raise or lower the signal. Put shortly: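 qRT-PCR readout of ACLY transcript after 48 h chemical treatment of HepaRG cells; expression normalized to three housekeeping genes. Eight-point half-log series, highest 100 uM, 0.5% DMSO vehicle. Gain or loss fitted against DMSO baseline.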

Read-out in test [18]: Alkaline Phosphatase, Placental (ALPP) gene, ALPP (gene 250)
Put plainly: LTEA_HepaRG_ALPP: Life Technologies and Expression Analysis (LTEA) Assay for Alkaline Phosphatase, Placental (ALPP) gene using HepaRG (AID 2283468).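 As to AC50: differentiated human HepaRG liver cells in serum-free induction medium.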 The conditions noted are these: mRNA level, 48 h; actives raise or lower the signal. The gist of the method:
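HepaRG, 48 h plating then 48 h dosing, serum-free induction medium, 0.5% DMSO. 8 conc, half-log, max 100 uM, duplicates. Endpoint: ALPP transcript by qRT-PCR, housekeeping-normalized; gain or loss fitted vs DMSO.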

A short description of test [19]: CEETOX_H295R_TESTO: CeeTox H295R High-throughput Steroidogenesis Assay for Testosterone (TESTO) (AID 2283457). The following applies: actives raise or lower the signal. Put shortly:
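H295R, passage ≤10, 48 h dosing; media extracted with MTBE → HPLC-MS/MS for testosterone; 7-pt standard curve sets LLOQ/ULOQ; bidirectional fit vs DMSO; MTT viability same wells.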

Structures are written as SMILES. The source made the active and inactive calls. The calls were made as follows: active = hit-call score of the fitted dose curve at least 0.9, where 1 is the maximum; inactive = score below 0.9.

Sequence of Broad substrate specificity ATP-binding cassette transporter ABCG2 (Homo sapiens) (Q9UNQ0 whole entry, looked up): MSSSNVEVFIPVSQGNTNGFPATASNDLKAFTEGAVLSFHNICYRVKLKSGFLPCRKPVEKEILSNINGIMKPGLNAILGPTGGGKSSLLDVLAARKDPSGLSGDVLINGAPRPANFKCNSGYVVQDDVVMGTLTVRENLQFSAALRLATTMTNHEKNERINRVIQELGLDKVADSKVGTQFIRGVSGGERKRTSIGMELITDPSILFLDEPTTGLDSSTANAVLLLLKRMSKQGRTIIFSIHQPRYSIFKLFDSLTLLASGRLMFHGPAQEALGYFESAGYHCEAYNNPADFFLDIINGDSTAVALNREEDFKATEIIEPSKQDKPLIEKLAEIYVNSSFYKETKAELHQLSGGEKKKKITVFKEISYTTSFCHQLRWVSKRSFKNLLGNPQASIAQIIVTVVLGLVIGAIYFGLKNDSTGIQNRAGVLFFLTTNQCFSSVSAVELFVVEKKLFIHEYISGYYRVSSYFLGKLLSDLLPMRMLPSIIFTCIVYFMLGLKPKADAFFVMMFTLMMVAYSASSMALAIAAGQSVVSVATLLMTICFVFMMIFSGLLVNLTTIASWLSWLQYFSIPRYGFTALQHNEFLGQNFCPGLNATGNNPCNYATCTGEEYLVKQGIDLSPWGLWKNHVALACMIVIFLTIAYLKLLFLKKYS

On to `CCOC(=O)NCCOc1ccc(Oc2ccccc2)cc1`, for which the result in test [1], in [3], in test [7], in [10], in [12] and in test [13] was inactive. The molecule was called inactive in test [15] and in test [17]. Besides, the AC50 in [2] was 83.4 µM (active); in test [4], 89.3 µM (active); in test [5], 96 µM (active); in [6] it was 50 µM (active); in test [8] it was 88.5 µM (active); in [9], 79.5 µM (active). Besides, the AC50 was 84.4 µM (active) in [11], 71.2 µM (active) in [14], 78 µM (active) in test [16] and 50 µM (active) in [18].
On to `c1ccc2[nH]c(-c3cscn3)nc2c1`, for which the result in test [1], in test [2], in [3], in [4], in test [5] and in test [7] was inactive. The molecule was classed as inactive in test [8], in test [19], in test [9], in [10], in test [11] and in [12]. The molecule was called inactive in [13], in test [14], in test [15], in [17] and in [18]. For the same molecule, the AC50 in [6] is 18.9 µM (active); in test [16] it was 9.92 µM (active).
